In general, inhibition refers to the change of the read-out against control, counted positive when it falls.

Activity calls are given as the source filed them. No rule for the calls is given here.

Sequence of fMet-Leu-Phe receptor (Homo sapiens) (P21462 whole entry, looked up): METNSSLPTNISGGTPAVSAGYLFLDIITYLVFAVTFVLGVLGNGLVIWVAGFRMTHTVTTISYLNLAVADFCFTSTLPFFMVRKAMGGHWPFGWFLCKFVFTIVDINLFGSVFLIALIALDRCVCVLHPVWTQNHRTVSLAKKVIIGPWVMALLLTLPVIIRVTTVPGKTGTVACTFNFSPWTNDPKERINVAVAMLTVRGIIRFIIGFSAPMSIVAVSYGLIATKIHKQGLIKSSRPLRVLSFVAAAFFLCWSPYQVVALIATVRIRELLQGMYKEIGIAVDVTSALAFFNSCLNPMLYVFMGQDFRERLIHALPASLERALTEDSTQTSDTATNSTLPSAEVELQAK

The test addresses fMet-Leu-Phe receptor (Homo sapiens) (UniProt P21462). Kind of test: human FPR1 ligand displacement single-point test – cell-based, single concentration, selectivity assay for FPRL1 ligand SAR project, SAR follow-up (AID 763). The settings on record: FPR1-expressing cells, fluorescent ligand binding inhibition, hits give high values; at 5.4 µM unless noted.
Consider `CCOC(=O)N1CCN(c2nc(-c3cccc(OC)c3)cc(C(F)(F)F)n2)CC1`, for which the inhibition was -33.9% (inactive).

Turning to `COc1ccc(-c2cn3cccnc3n2)cc1NC(=O)c1cccc(OC)c1OC`, the inhibition is -0.2% [at 5.5 µM] (inactive).

As for `CC(N)C(=O)N1CCN(c2nc(-c3ccccc3)c3cc([N+](=O)[O-])ccc3n2)CC1` (stereo not drawn), the inhibition was -1.4% [at 5.5 µM] (inactive). To `COc1ccc(-c2cn3cccnc3n2)cc1NC(=O)CCC1CCCCC1` belongs -4.2% [at 5.9 µM] (inactive). With `CCOC(=O)N1CCN(c2nc(-c3ccc(C)cc3)cc(C(F)F)n2)CC1`, the inhibition was 1.5% [at 5.9 µM] (inactive). Turning to `COc1cc(OC)cc(C(=O)Nc2cc(-c3cn4cccnc4n3)ccc2OC)c1`, the inhibition is 4.4% [at 5.5 µM] (inactive).

With `O=C(N1CCN(c2nc(-c3ccccc3)c3ccccc3n2)CC1)C(F)(F)F`, the inhibition is 5.9% [at 5.8 µM] (inactive). Under `O=C(c1cccc(F)c1)N1CCN(c2nc(-c3ccc(F)cc3)cc(C(F)(F)F)n2)CC1` stands -0.1% [at 5 µM] (inactive); under `CCC(=O)Nc1cccc(-c2cn3cccnc3n2)c1`, -0.2% [at 8.3 µM] (inactive); under `COc1ccc(-c2cn3cccnc3n2)cc1NC(=O)c1ccco1`, 1.3% [at 6.7 µM] (inactive). To `COc1cccc(-c2cc(C(F)(F)F)nc(N3CCN(Cc4ccccc4)CC3)n2)c1` belongs -16.6% [at 5.2 µM] (inactive). Under `COc1ccc(-c2cn3cccnc3n2)cc1NC(=O)c1ccc(C(F)(F)F)cc1` stands 3.7% (inactive); under `FC(F)(F)c1cc(-c2ccco2)nc(N2CCN(C(c3ccccc3)c3ccccc3)CC2)n1`, 0.5% [at 4.8 µM] (inactive); under `CCCC(=O)Nc1cccc(-c2cn3cccnc3n2)c1`, -1.6% [at 7.9 µM] (inactive). For `FC(F)(F)c1cc(-c2ccccc2)nc(N2CCN(c3cccc(Cl)c3)CC2)n1`, the inhibition was -2.5% [at 5.3 µM] (inactive). To `Cc1ccc2nc(N3CCN(c4ccccc4)CC3)nc(-c3ccccc3)c2c1` belongs 0.6% [at 5.8 µM] (inactive); to `COc1ccc(-c2cn3cccnc3n2)cc1NC(=O)COc1ccc(Cl)cc1`, -3.3% (inactive); to `COc1ccc(-c2cn3cccnc3n2)cc1NC(=O)Cc1ccc(Cl)cc1`, 8% [at 5.7 µM] (inactive).

With `Cc1ccc2nc(N3CCN(C(=O)CC4(CC(=O)O)CCCC4)CC3)nc(-c3ccccc3)c2c1`, the inhibition was 0.5% [at 4.7 µM] (inactive). To `CCCCOc1ccc(C(=O)Nc2cc(-c3cn4cccnc4n3)ccc2OC)cc1` belongs 2.6% [at 5.3 µM] (inactive); to `Brc1ccc2nc(N3CCN(c4ccccc4)CC3)nc(-c3ccccc3)c2c1`, 0.6% [at 5 µM] (inactive).

For `O=C(c1ccc(Cl)cc1)N1CCN(c2nc(-c3ccccc3)c3ccccc3n2)CC1`, the inhibition is -1.9% [at 5.2 µM] (inactive). Consider `CCOC(=O)N1CCN(c2nc(-c3ccc(OC)c(OC)c3)cc(C(F)(F)F)n2)CC1`, for which the inhibition was 4.1% [at 5.1 µM] (inactive). To `COc1ccc(-c2cn3cccnc3n2)cc1NC(=O)c1cccc(Br)c1` belongs 0.1% [at 5.3 µM] (inactive). For the molecule `CC1(C)CC(=O)c2cnc(N3CCN(Cc4ccc5c(c4)OCO5)CC3)nc2C1`, the inhibition was 11.3% [at 5.6 µM] (inactive). Under `CCCCN1CCN(c2nc(-c3ccccc3)c3cc(C)ccc3n2)CC1` stands -1.5% [at 5.6 µM] (inactive). To `O=C1CC(c2ccco2)Cc2nc(N3CCN(Cc4ccccc4)CC3)ncc21` (stereo not drawn) belongs 5.5% [at 5.7 µM] (inactive). To `CCOC(=O)N1CCN(c2nc(-c3cccc(Cl)c3)c3c(n2)-c2ccccc2OC3)CC1` belongs 3.2% [at 4.9 µM] (inactive); to `O=C(c1cccc(F)c1)N1CCN(c2nc(-c3cccs3)cc(C(F)(F)F)n2)CC1`, 1.1% [at 5.1 µM] (inactive).

`Cc1ccc(C(=O)N2CCN(c3nc(-c4ccccc4)c4cc(Br)ccc4n3)CC2)cc1`: the inhibition was -4.3% [at 4.6 µM] (inactive). Take `Cc1ccc2nc(N3CCN(c4ccccc4Cl)CC3)nc(-c3ccccc3)c2c1`: the inhibition is -6% (inactive). To `O=C(C1CCCCC1)N1CCN(c2nc(-c3ccccc3Cl)c3cc(Br)ccc3n2)CC1` belongs 3.4% [at 4.3 µM] (inactive); to `COc1ccc(-c2cc(C(F)(F)F)nc(N3CCN(Cc4ccccc4)CC3)n2)cc1`, -2.6% [at 5.2 µM] (inactive).

The values above are taken from PubChem BioAssay AID763 (NMMLSC, 2007).
